For 21 compounds, outcome and AC50 results are on record in PubChem BioAssay (EPA / NIEHS).

Values joined by “and” are separate entries in the source; they are usually repeats but may differ in a detail not shown here. Identical values can stand only once. Active and inactive are the calls of the source. The calls were made as follows: active = hit-call score of the fitted dose curve at least 0.9, where 1 is the maximum; inactive = score below 0.9.

Read-out in test [1]: Vascular cell adhesion molecule 1 (VCAM1), VCAM1 (gene 7412)
Put plainly: BSK_4H_VCAM1: BioMAP Diversity Plus: 4H Assay for Vascular cell adhesion molecule 1 (VCAM1) Biomarker Activity (AID 2283033).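 As to outcome: cell-surface VCAM-1 protein measured by ELISA.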 The following applies: primary human endothelial cells (HUVEC); actives raise or lower the signal. In short, it runs like this:
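HUVEC, 24 h post-dose; VCAM-1 by ELISA. Bidirectional curve fit vs DMSO baseline. Parallel SRB total-protein stain (0.1% SRB after 10% TCA fixation, 560 nm) for cytotoxicity.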

Read-out in test [2]: Interferon-gamma inducible Protein 10 (IP10), CXCL10 (gene 3627)
Kind of test: BSK_BE3C_IP10: BioMAP Diversity Plus: BE3C Assay for Interferon-gamma inducible Protein 10 (IP10) Biomarker Activity (AID 2283034). The following applies: primary human bronchial epithelial cells; actives raise or lower the signal. In short, it runs like this:
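ELISA readout of IP-10 in BE3C system: primary human bronchial epithelial cells, 24 h post-dosing; bidirectional curve fit vs DMSO baseline.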

Read-out in test [3]: Monokine induced gamma interferon (MIG), CXCL9 (gene 4283)
Put plainly: BSK_BE3C_MIG: BioMAP Diversity Plus: BE3C Assay for Monokine induced gamma interferon (MIG) Biomarker Activity (AID 2283035).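 Also: MIG protein measured by ELISA in BE3C cultures after 24 h of dosing.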 The following applies: primary human bronchial epithelial cells; actives raise or lower the signal. The method in brief: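 hu bronchial epithelial 1° cells, 24 h cpd; MIG by ELISA; bidirectional fit, DMSO = baseline.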

Read-out in test [4]: Transforming growth factor beta 1 (TGFb1), TGFB1 (gene 7040)
Put plainly: BSK_BE3C_TGFb1: BioMAP Diversity Plus: BE3C Assay for Transforming growth factor beta 1 (TGFb1) Biomarker Activity (AID 2283036;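 also: TGF-b1 protein level measured by ELISA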). The note with it: primary human bronchial epithelial cells; actives raise or lower the signal. The method in brief: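 Read-out: ELISA for TGF-b1 in primary human bronchial epithelial cultures, 24 h post-dose. Bidirectional curve fitting vs DMSO control; gain or loss of signal both scored.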

Read-out in test [5]: Plasminogen activator inhibitor-1 (PAI1), SERPINE1 (gene 5054)
Kind of test: BSK_BE3C_PAI1: BioMAP Diversity Plus: BE3C Assay for Plasminogen activator inhibitor-1 (PAI1) Biomarker Activity (AID 2283037). The following applies: primary human bronchial epithelial cells; actives raise or lower the signal. In short, it runs like this: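 ELISA read-out of PAI-1 from human bronchial epithelial primary cells, 24 h post-dosing; bidirectional curve fit vs DMSO baseline, gain or loss of signal scored.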

Read-out in test [6]: urokinase plasminogen activator (uPA), PLAU (gene 5328)
Put plainly: BSK_BE3C_uPA: BioMAP Diversity Plus: BE3C Assay for urokinase plasminogen activator (uPA) Biomarker Activity (AID 2283038).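 Also: uPA protein level quantified by ELISA in cell cultures; uPA read one day after compound addition.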 The note with it: primary human bronchial epithelial cells; actives raise or lower the signal. In short, it runs like this:
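Primary human bronchial epithelial cells, uPA measured by ELISA 24 h after dosing. Bidirectional change relative to DMSO; cytotoxicity checked in parallel cultures by sulforhodamine B total-protein staining.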

Read-out in test [7]: Urokinase-type plasminogen activator receptor (uPAR), PLAUR (gene 5329)
Put plainly: BSK_BE3C_uPAR: BioMAP Diversity Plus: BE3C Assay for Urokinase-type plasminogen activator receptor (uPAR) Biomarker Activity (AID 2283039).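 Also: uPAR protein level measured by ELISA on the cells; cells exposed to compound for one day before measurement.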 The note with it: primary human bronchial epithelial cells; actives raise or lower the signal. The method in brief:
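ELISA readout of uPAR on human lung primary bronchial epithelial cells, 24 h post-dosing. Bidirectional curve fit relative to DMSO vehicle baseline; gain or loss of signal both scored.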

Read-out in test [8]: Interleukin-6 (IL6), IL6 (gene 3569)
Kind of test: BSK_CASM3C_IL6: BioMAP Diversity Plus: CASM3C Assay for Interleukin-6 (IL6) Biomarker Activity for (AID 2283040). The following applies: primary human coronary artery smooth muscle cells; actives raise or lower the signal.

Read-out in test [9]: Tissue plasminogen activator (tPA), PLAT (gene 5327)
Kind of test: BSK_BE3C_tPA: BioMAP Diversity Plus: BE3C Assay for Tissue plasminogen activator (tPA) Biomarker Activity (AID 2283041).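 As to outcome: tPA level quantified by ELISA one day after compound addition.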 The note with it: primary human bronchial epithelial cells; actives raise or lower the signal. The method in brief: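 ELISA read-out of tPA on human primary bronchial epithelial cells, 24 h post-dosing; bidirectional fit vs DMSO negative control/baseline.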

Read-out in test [10]: Interleukin-8 (IL8), CXCL8 (gene 3576)
Put plainly: BSK_CASM3C_IL8: BioMAP Diversity Plus: CASM3C Assay for Interleukin-8 (IL8) Biomarker Activity (AID 2283042).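 Also: IL-8 protein level quantified by ELISA.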 The note with it: primary human coronary artery smooth muscle cells; actives raise or lower the signal.

Regarding `CCc1cccc(CC)c1N`, the outcome in [1], in [2], in [3], in test [4], in test [5] and in test [6] was inactive. Moreover, the outcome in test [7], in test [8], in test [9] and in test [10] was inactive.

`CCc1ccc(O)c(C(C)(C)C)c1`: in test [1], the AC50 – broadly, the midpoint of the concentration-response curve, whichever way the signal moves – is 31.1 µM (active). Besides, the result in test [2], in [3], in test [4], in test [5], in [6] and in test [7] was inactive. The outcome in test [8], in test [9] and in [10] was inactive.

`CCCCC(CC)C(=O)OCCOCCOCCOC(=O)C(CC)CCCC` (stereo unspecified): the outcome in [1], in test [2], in test [3], in [4], in test [5] and in [6] was inactive. The outcome in test [7], in test [8], in [9] and in [10] was inactive.

As to `O=S1(=O)CCCO1`, the result in [1], in [2], in test [3], in test [4], in test [5] and in test [6] was inactive. Moreover, the outcome in test [7], in test [8], in test [9] and in test [10] was inactive.

In the case of `Cc1nc(-c2ccccn2)ncc1C(=O)Nn1cc(C)c2cc(F)ccc21`, the result in test [1], in test [2], in [3], in test [4], in test [5] and in test [6] was inactive. Moreover, the result in test [7], in test [8], in test [9] and in [10] was inactive.

In the case of `C[C@@H](Oc1ccc(CNC(=O)c2cccnc2Oc2ccc3c(c2)OCO3)c(F)c1)C(=O)O`, the outcome in test [1], in test [2], in [3], in test [4], in test [5] and in [6] was inactive. The outcome in test [7], in [8], in test [9] and in test [10] was inactive.

As for `CCCCCOC(C)=O`, the result in [1], in test [2], in test [3], in test [4], in [5] and in test [6] was inactive. Moreover, the result in test [7], in test [8], in test [9] and in test [10] was inactive.

Regarding `O=C1CN(N=Cc2ccc([N+](=O)[O-])o2)C(=O)N1`, the outcome in test [1], in test [2], in test [3], in test [4], in test [5] and in test [6] was inactive. The result in test [7], in test [8], in test [9] and in test [10] was inactive.

For `CCCC(CCC)C(=O)O`, the outcome in [1], in test [2], in [3], in [4], in test [5] and in test [6] was inactive. For the same compound, the result in test [7], in test [8], in test [9] and in test [10] was inactive.

Consider `O=S(=O)(O)c1ccc(N=Nc2c(O)ccc3cc(S(=O)(=O)O)ccc23)cc1`, for which the outcome in [1], in test [2], in test [3], in test [4], in test [5] and in [6] was inactive. For the same compound, the outcome in test [7], in [8], in [9] and in test [10] was inactive.

Take `NC(=O)N(O)[C@@H]1COc2cc(OCc3ccccc3)ccc21`: the outcome in test [1], in [2], in test [3], in [4], in test [5] and in [6] was inactive. Further, the outcome in [7], in test [8], in test [9] and in [10] was inactive.

Regarding `OC(Cn1cncn1)(Cn1cncn1)c1ccc(F)cc1F`, the outcome in test [1], in test [2], in test [3], in test [4], in test [5] and in [6] was inactive. Moreover, the outcome in [7], in test [8], in test [9] and in test [10] was inactive.

In the case of `CCCCCCCCN(C)C`, the outcome in test [1], in test [2], in [3], in [4], in [5] and in [6] was inactive. Further, the result in test [7], in [8], in test [9] and in test [10] was inactive.

As to `CCCOc1ccc(S(=O)(=O)N2CCN(CC)CC2)cc1-c1nc2c(CC)n(Cc3ccccn3)nc2c(=O)[nH]1`, the result in test [1], in test [2], in test [3], in [4], in test [5] and in test [6] was inactive. Also, the result in test [7], in [8], in [9] and in [10] was inactive.

On to `O=C(O)c1cccc(C[C@@H]2COc3ccc(OCc4nc5cc(F)ccc5s4)cc3[C@@H]2O)c1`, for which the result in test [1], in test [2], in [3], in test [4], in [5] and in test [6] was inactive. The result in test [7], in test [8], in test [9] and in test [10] was inactive.

`NC(=O)N1c2ccccc2C=Cc2ccccc21`: the result in [1], in [3], in test [4], in [5], in [6] and in test [7] was inactive. Moreover, the result in test [8], in test [9] and in [10] was inactive.

`FC(F)=C(F)C(F)(F)C(F)(F)C(F)(F)C(F)(F)C(F)(F)C(F)(F)F`: the outcome in [1], in test [2], in [3], in test [5], in test [6] and in test [7] was inactive. The result in test [8], in test [9] and in test [10] was inactive.

Regarding `OC(O)(C(F)C(O)(O)C(F)(F)F)C(F)(F)F`, the result in test [1], in [2], in test [3], in [5], in [6] and in [7] was inactive. In addition, the outcome in test [8] and in test [10] was inactive. Also, the AC50 in test [9] is 24.6 µM (active) and 20.5 µM (active).

On to `CCCCCCOC(=O)CC(CC(=O)OCCCCCC)(OC(=O)CCC)C(=O)OCCCCCC`, for which the result in [1], in test [2], in [3], in test [4], in [5] and in test [6] was inactive. Further, the outcome in test [7], in test [8], in test [9] and in [10] was inactive.

In the case of `O=S(=O)(O)CCC(F)(F)C(F)(F)C(F)(F)C(F)(F)C(F)(F)C(F)(F)F`, the result in test [1], in test [2], in [3], in test [5], in test [6] and in test [7] was inactive. Moreover, the result in test [8], in [9] and in [10] was inactive.

Consider `CCn1nc(C)c2c1C(=O)NCC(c1ccc(O)cc1)=N2`, for which the outcome in [1], in [2], in [3], in test [4], in test [5] and in test [6] was inactive. The outcome in test [7], in [8], in test [9] and in test [10] was inactive.
